Experimental data taken from PMC5515408, “Sequence-specific DNA binding by MYC/MAX to low-affinity non-E-box motifs”.
Whole data set: some 4,500 sequences, median “log2 normalized fluorescence” near -0.34, cut for the highest 2% near 3.3. The entries come from a sample that favours the highest values as a whole.

target: MAX:MAX (p21) (human, UniProt P61244-2 1-151); assay: protein-binding microarray (anti-MAX antibody); PBM: 15 mM Tris-HCl pH 7.5, 100 mM KCl, 0.075% NP40, 7.5 mM beta-mercaptoethanol, 375 ng/ul BSA, 8 ng/ul poly(dA-dT):(dA-dT), 550 ng complex, 60 min, room tempe; high values mean tight binding; details: protein: recombinant; tags: 6xHis; chain copies: 2; label: 3' end of printed strand (linker) attached to glass slide; dsDNA, one strand shown
In short: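 A custom Agilent glass array held ~5000 unique 12-nt sequences in triplicate spots, made double-stranded by primer extension. His-tagged human MYC:MAX or MAX:MAX dimers (550 ng, produced in E. coli) were applied for 60 min at room temperature in Tris-KCl buffer, pH 7.5, with NP40, BSA and poly(dA-dT) competitor. Anti-MAX and secondary antibodies detected bound protein, with scanning at 543 nm, and binding is given as log2 normalized fluorescence.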

MAX:MAX (p21), sequence (P61244 other isoform, or with tags, fused parts or gaps): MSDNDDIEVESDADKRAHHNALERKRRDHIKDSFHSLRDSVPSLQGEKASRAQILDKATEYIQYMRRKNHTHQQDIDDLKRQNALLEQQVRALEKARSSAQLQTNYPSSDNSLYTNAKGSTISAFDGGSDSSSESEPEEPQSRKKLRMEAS

Sequence | binding signal
CCGGCTGATCCTACGTATTAATAGCTAAGATTACTATATCGACG | -0.737 log2 normalized fluorescence
CCGGCTGAAGCCTGGTATTAATAGCTAAGATTACTATATCGACG | 0.476 log2 normalized fluorescence
CCGGCTGAGTCCTCGTATTAATAGCTAAGATTACTATATCGACG | -0.692 log2 normalized fluorescence
CCGGCTGAATGTGGGTATTAATAGCTAAGATTACTATATCGACG | 0.753 log2 normalized fluorescence
CCGGCTTACACGTGCTATTAATAGCTAAGATTACTATATCGACG | 3.57 log2 normalized fluorescence
CCGGCTGATCAGAGGTATTAATAGCTAAGATTACTATATCGACG | -0.421 log2 normalized fluorescence
CCGGCTGACACGTCGAATTAATAGCTAAGATTACTATATCGACG | 1.45 log2 normalized fluorescence
CCGGCTAAGACGTGGTATTAATAGCTAAGATTACTATATCGACG | 1.75 log2 normalized fluorescence
CCGGCTGAAGGATTGTATTAATAGCTAAGATTACTATATCGACG | -0.589 log2 normalized fluorescence
CCGGCTGACGGCCCGTATTAATAGCTAAGATTACTATATCGACG | -0.704 log2 normalized fluorescence
CCGGCCGACGCGTGGTATTAATAGCTAAGATTACTATATCGACG | 3.33 log2 normalized fluorescence
CCGGCACCCACGTGGTATTAATAGCTAAGATTACTATATCGACG | 3.35 log2 normalized fluorescence
CCGGCTGACATGAGGTATTAATAGCTAAGATTACTATATCGACG | 2.52 log2 normalized fluorescence
CCGGCTAACACGTGGTTTTAATAGCTAAGATTACTATATCGACG | 3.27 log2 normalized fluorescence
CCGGCTGAGGACATGTATTAATAGCTAAGATTACTATATCGACG | 0.549 log2 normalized fluorescence
CCGGCTCGGACGTGGTATTAATAGCTAAGATTACTATATCGACG | 1.17 log2 normalized fluorescence
CCGGCAGACATGTGGTGTTAATAGCTAAGATTACTATATCGACG | 3.1 log2 normalized fluorescence
CCGGCTGACGGACGGTATTAATAGCTAAGATTACTATATCGACG | -0.374 log2 normalized fluorescence
CCGGCTGACACGTGCTGTTAATAGCTAAGATTACTATATCGACG | 3 log2 normalized fluorescence
CCGGCTTAATCGTGGTATTAATAGCTAAGATTACTATATCGACG | 1.43 log2 normalized fluorescence
CCGGCTGACACGCCATATTAATAGCTAAGATTACTATATCGACG | 2.41 log2 normalized fluorescence
CCGGCTGACCCAGTGTATTAATAGCTAAGATTACTATATCGACG | -0.0826 log2 normalized fluorescence

Sequence | binding signal
CCGGCTCCCACCTGGTATTAATAGCTAAGATTACTATATCGACG | 2.61 log2 normalized fluorescence
CCGGCTGATGCCCTGTATTAATAGCTAAGATTACTATATCGACG | -0.309 log2 normalized fluorescence
CCGGCGTTCACGTGGTATTAATAGCTAAGATTACTATATCGACG | 3.37 log2 normalized fluorescence
CCGGCTGAACGCAAGTATTAATAGCTAAGATTACTATATCGACG | 0.234 log2 normalized fluorescence
CCGGCCGACACGTGATATTAATAGCTAAGATTACTATATCGACG | 3.43 log2 normalized fluorescence
CCGGCTGACACGTAGAGTTAATAGCTAAGATTACTATATCGACG | 0.996 log2 normalized fluorescence
CCGGCTGAGGCGCAGTATTAATAGCTAAGATTACTATATCGACG | -0.509 log2 normalized fluorescence
CCGGCTGAACGCCTGTATTAATAGCTAAGATTACTATATCGACG | 0.727 log2 normalized fluorescence
CCGGCGGCCACGTGGTATTAATAGCTAAGATTACTATATCGACG | 3.16 log2 normalized fluorescence
CCGGCAGACACGTGATATTAATAGCTAAGATTACTATATCGACG | 3.29 log2 normalized fluorescence
CCGGCTCACACGAGGTTTTAATAGCTAAGATTACTATATCGACG | 3.32 log2 normalized fluorescence
CCGGCTGAGACCCTGTATTAATAGCTAAGATTACTATATCGACG | -0.583 log2 normalized fluorescence
CCGGCTGACACGTGTGATTAATAGCTAAGATTACTATATCGACG | 3.24 log2 normalized fluorescence
CCGGCTGAGGCGTCGTATTAATAGCTAAGATTACTATATCGACG | -0.641 log2 normalized fluorescence
CCGGCTGACGTGTGGTTTTAATAGCTAAGATTACTATATCGACG | 1.65 log2 normalized fluorescence
CCGGCTGACACTTGGTTTTAATAGCTAAGATTACTATATCGACG | 0.395 log2 normalized fluorescence
CCGGCTGGCACGTGGTATTAATAGCTAAGATTACTATATCGACG | 3.26 log2 normalized fluorescence
CCGGCTGAGACGTGGTCTTAATAGCTAAGATTACTATATCGACG | 1.44 log2 normalized fluorescence
CCGGCCGACACATGGTTTTAATAGCTAAGATTACTATATCGACG | 3.32 log2 normalized fluorescence
CCGGCTGAGAGCGTGTATTAATAGCTAAGATTACTATATCGACG | 2.11 log2 normalized fluorescence
CCGGCTGGTACGTGGTCTTAATAGCTAAGATTACTATATCGACG | 1.03 log2 normalized fluorescence
CCGGCTGAGATGGAGTATTAATAGCTAAGATTACTATATCGACG | -0.522 log2 normalized fluorescence

Sequence | binding signal
CCGGCTGACAATGGGTATTAATAGCTAAGATTACTATATCGACG | 0.0164 log2 normalized fluorescence
CCGGCTGACACCGTGTATTAATAGCTAAGATTACTATATCGACG | 1.72 log2 normalized fluorescence
CCGGCTGACAAGCAGTATTAATAGCTAAGATTACTATATCGACG | -0.299 log2 normalized fluorescence
CCGGCTGATCGTCAGTATTAATAGCTAAGATTACTATATCGACG | -0.695 log2 normalized fluorescence
CCGGCTGACATTCAGTATTAATAGCTAAGATTACTATATCGACG | 0.265 log2 normalized fluorescence
CCGGCAGAAACGTGTTATTAATAGCTAAGATTACTATATCGACG | 2.96 log2 normalized fluorescence
CCGGCTGATACGCCGTATTAATAGCTAAGATTACTATATCGACG | -0.497 log2 normalized fluorescence
CCGGCTGAGGGAGCGTATTAATAGCTAAGATTACTATATCGACG | -0.434 log2 normalized fluorescence
CCGGCTGAATAAGCGTATTAATAGCTAAGATTACTATATCGACG | -0.651 log2 normalized fluorescence
CCGGCTGACACGTGAGGTTAATAGCTAAGATTACTATATCGACG | 3.37 log2 normalized fluorescence
CCGGCTGACACGTGAGTTTAATAGCTAAGATTACTATATCGACG | 3.25 log2 normalized fluorescence
CCGGCTGACAGACCGTATTAATAGCTAAGATTACTATATCGACG | 0.179 log2 normalized fluorescence
CCGGCTGAACCCAGGTATTAATAGCTAAGATTACTATATCGACG | -0.34 log2 normalized fluorescence
CCGGCTGACACGTGACGTTAATAGCTAAGATTACTATATCGACG | 3.23 log2 normalized fluorescence
CCGGCTTACACGTGGTGTTAATAGCTAAGATTACTATATCGACG | 3.07 log2 normalized fluorescence
CCGGCTCACACGTGGTTTTAATAGCTAAGATTACTATATCGACG | 3.32 log2 normalized fluorescence
CCGGCTGACACGTTATATTAATAGCTAAGATTACTATATCGACG | 2.87 log2 normalized fluorescence
CCGGCGATCACGTGGTATTAATAGCTAAGATTACTATATCGACG | 3.19 log2 normalized fluorescence
CCGGCTGACAAGTTGTATTAATAGCTAAGATTACTATATCGACG | -0.304 log2 normalized fluorescence
CCGGCTCCCACGTGGTATTAATAGCTAAGATTACTATATCGACG | 3.4 log2 normalized fluorescence
CCGGCTGCCATGTGGGATTAATAGCTAAGATTACTATATCGACG | 3.34 log2 normalized fluorescence
CCGGCTGCCACGTGGTGTTAATAGCTAAGATTACTATATCGACG | 3.07 log2 normalized fluorescence

Sequence | binding signal
CCGGCTGACACGTGTCGTTAATAGCTAAGATTACTATATCGACG | 3.18 log2 normalized fluorescence
CCGGCGGGCACGTGGGATTAATAGCTAAGATTACTATATCGACG | 3.48 log2 normalized fluorescence
CCGGCTGACACGTGCCGTTAATAGCTAAGATTACTATATCGACG | 3.41 log2 normalized fluorescence
CCGGCTGAAAGATGGTATTAATAGCTAAGATTACTATATCGACG | -0.31 log2 normalized fluorescence
CCGGCTGAGGAGAGGTATTAATAGCTAAGATTACTATATCGACG | -0.732 log2 normalized fluorescence
CCGGCTTACACATGCTATTAATAGCTAAGATTACTATATCGACG | 3.23 log2 normalized fluorescence
CCGGCCGACACGTGGGCTTAATAGCTAAGATTACTATATCGACG | 3.29 log2 normalized fluorescence
CCGGCGGACTCGTGGTATTAATAGCTAAGATTACTATATCGACG | 3.3 log2 normalized fluorescence
CCGGCTGAGTGGATGTATTAATAGCTAAGATTACTATATCGACG | 0.0423 log2 normalized fluorescence
CCGGCTGACACGTGGGGTTAATAGCTAAGATTACTATATCGACG | 3.36 log2 normalized fluorescence
CCGGCTGAAGGCACGTATTAATAGCTAAGATTACTATATCGACG | 0.169 log2 normalized fluorescence
CCGGCTGGCACGTGGGATTAATAGCTAAGATTACTATATCGACG | 3.64 log2 normalized fluorescence
CCGGCTGAGTCTGCGTATTAATAGCTAAGATTACTATATCGACG | -0.699 log2 normalized fluorescence
CCGGCTAACACGTGATATTAATAGCTAAGATTACTATATCGACG | 3.18 log2 normalized fluorescence
CCGGCTCATACGTGGAATTAATAGCTAAGATTACTATATCGACG | 1.28 log2 normalized fluorescence
CCGGCTGATATTGCGTATTAATAGCTAAGATTACTATATCGACG | -0.611 log2 normalized fluorescence
CCGGCCGACACGCGGTATTAATAGCTAAGATTACTATATCGACG | 2.86 log2 normalized fluorescence
CCGGCTGATCGTGTGTATTAATAGCTAAGATTACTATATCGACG | 1.12 log2 normalized fluorescence
CCGGCTGACACGTTACATTAATAGCTAAGATTACTATATCGACG | 3.06 log2 normalized fluorescence
CCGGCTGACACGTGGGATTAATAGCTAAGATTACTATATCGACG | 3.16 log2 normalized fluorescence
CCGGCTGAGGCGGTGTATTAATAGCTAAGATTACTATATCGACG | -0.63 log2 normalized fluorescence
CCGGCTGACTAGGCGTATTAATAGCTAAGATTACTATATCGACG | -0.638 log2 normalized fluorescence

Sequence | binding signal
CCGGCCAGCACGTGGTATTAATAGCTAAGATTACTATATCGACG | 3.24 log2 normalized fluorescence
CCGGCAGGCACGTGGTATTAATAGCTAAGATTACTATATCGACG | 3.21 log2 normalized fluorescence
CCGGCTGAAGCGGTGTATTAATAGCTAAGATTACTATATCGACG | -0.554 log2 normalized fluorescence
CCGGCTGAACGTTGGTATTAATAGCTAAGATTACTATATCGACG | 0.152 log2 normalized fluorescence
CCGGCTGACACGTGATGTTAATAGCTAAGATTACTATATCGACG | 3.13 log2 normalized fluorescence
CCGGCGTACACGTGGTCTTAATAGCTAAGATTACTATATCGACG | 3.35 log2 normalized fluorescence
CCGGCTGAGAGCCTGTATTAATAGCTAAGATTACTATATCGACG | -0.287 log2 normalized fluorescence
CCGGCTGACCCGTCGTATTAATAGCTAAGATTACTATATCGACG | -0.382 log2 normalized fluorescence
CCGGCGTCCACGTGGTATTAATAGCTAAGATTACTATATCGACG | 3.64 log2 normalized fluorescence
CCGGCGCACACGTGGTATTAATAGCTAAGATTACTATATCGACG | 3.29 log2 normalized fluorescence
CCGGCGTACACGTGGTATTAATAGCTAAGATTACTATATCGACG | 3.3 log2 normalized fluorescence
CCGGCTGACACGTCGTTTTAATAGCTAAGATTACTATATCGACG | 1.92 log2 normalized fluorescence
CCGGCGGACCCGTGGTATTAATAGCTAAGATTACTATATCGACG | 2.46 log2 normalized fluorescence
CCGGCTTAAACGTGTTATTAATAGCTAAGATTACTATATCGACG | 2.7 log2 normalized fluorescence
CCGGCTGAACTACCGTATTAATAGCTAAGATTACTATATCGACG | -0.334 log2 normalized fluorescence
CCGGCTGACACGTGCGGTTAATAGCTAAGATTACTATATCGACG | 3.31 log2 normalized fluorescence
CCGGCAGACACTTTGTATTAATAGCTAAGATTACTATATCGACG | 0.324 log2 normalized fluorescence
CCGGCTGAGGGTGCGTATTAATAGCTAAGATTACTATATCGACG | 0.326 log2 normalized fluorescence
